Results reported in PubChem BioAssay AID488890 (Southern Research Specialized Biocontainment Screening …, 2010).
In all, about 320,000 compounds went through this assay and about 1,300 (0.41%) were called active. Roughly 3% stayed inconclusive and do not appear here. The rule behind the calls is not given here. These entries were drawn from the full list. Potency and affinity values are given separately.

Test: growth inhibition of non-replicating M. tuberculosis (AID 488890);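 note: plate controls were DMSO cells for no effect and high antibiotic wells for full effect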
Conditions: Mycobacterium tuberculosis non-replicating, at 25 µM, stronger effect = higher value

SMILES | inhibition [%]
COc1ccc(N=C2NC(=O)C(CC(=O)NCCc3ccc(OC)c(OC)c3)S2)cc1 (stereo unspecified) | 14.1
CC(NC(=O)c1ccc2c(=O)n3c(nc2c1)CCC3)c1ccc(S(N)(=O)=O)cc1 (stereo unspecified) | -7.93
Cc1ccc(S(=O)(=O)N2CCCN(C(=O)c3cc4ccccc4[nH]3)CC2)cc1 | 11.2
COc1cccc(NC(=O)NNS(=O)(=O)c2ccc(OC)cc2OC)c1 | -16.4
Oc1c(C(c2ccccn2)N2CCCCC2)cc(Cl)c2cccnc12 (stereo unspecified) | 75.4
CN1CCN(C(c2cccnc2)c2ccc3cccnc3c2O)CC1 (stereo unspecified) | 28.6
CCCCOc1ccc(NC(=O)CSc2nnnn2C)cc1 | 18.5
Cn1cccc1/C=C1/C(=O)NC(=O)N(Cc2ccc(F)cc2)C1=O | 74.5
Cn1cccc1/C=C1\C(=O)NC(=O)N(Cc2ccccc2)C1=O | 73
CC1CN(c2nc3ccccn3c(=O)c2C=O)CC(C)O1 (stereo unspecified) | 1.76
CCn1nnc(NC(=O)Cc2ccc(Cl)cc2)n1 | 11.1
CCn1nnc(NC(=O)c2ccc(-c3ccccc3[N+](=O)[O-])o2)n1 | 9.81
CCCn1nnc(NC(=O)c2ccc(-c3cccc(Cl)c3)o2)n1 | 59.5
CCn1nnc(NC(=O)c2ccc(Br)o2)n1 | -5.58
CCCCc1ccc(-c2nc(-c3ccncc3)no2)cc1 | 22.1
CC1=C(C(=O)Nc2ccccc2)S(=O)(=O)CCO1 | 68.2

SMILES | inhibition [%]
Cc1ccc(NC(=O)c2ccccc2)cc1 | 25.8
CCOc1cc(C(=O)Nc2cc(=O)n(C)c(=O)n2C)cc(OCC)c1OCC | 1.17
Cc1cc(Cl)ccc1C(=O)C1CCCN(C(=O)c2cc(C(C)C)no2)C1 (stereo unspecified) | 45.6
CCc1ccccc1NC(=O)N1CCc2ccccc2C1 | -17.5
CCCCNC(=O)N1CCc2[nH]c3ccccc3c2C1 | 5.76
Cc1cn(C(=O)c2cccc(Br)c2)c(C)n1 | -0.97
CCOC(=O)N1N=C(C)CC1(O)c1ccccc1 (stereo unspecified) | -14.8
COC(=O)C1=NN(C(=O)c2cccc(Br)c2)C(O)(c2ccc(Cl)cc2)C1 (stereo unspecified) | 75.6
CCOC(=O)C1=NN(C(=O)c2ccccc2)C(O)(c2ccc(C)cc2)C1 (stereo unspecified) | 73.7
COC(=O)C1=NN(C(=O)c2ccccc2)C(O)(c2ccc([N+](=O)[O-])cc2)C1 (stereo unspecified) | 21.5
COC(=O)C1=NN(C(=O)c2ccc(Cl)cc2)C(O)(c2ccccc2)C1 (stereo unspecified) | 79.6
OCCC1CN(Cc2nc3ccccc3s2)CCN1C1CCCC1 (stereo unspecified) | -3.44
O=C(CSc1nnc2ccccn12)N1CCc2ccccc2C1 | -9.62
Cc1ccccc1CN1C(=O)/C(=C\c2ccc(C(=O)NCCN3CCOCC3)cc2)Sc2ccccc21 | 34.3
O=C(COC(=O)c1cccnc1Cl)Nc1cc(S(=O)(=O)N2CCOCC2)ccc1Cl | -5.03
